Data as given in the supplement of paper PMC8253809.
“And” between values parts separate entries of the source, which are not always exact repeats. Identical values can stand only once.

How the values were obtained:
Experiment in all cases: growth inhibition (% activity, log2 RLU normalised to DMSO / staurosporine); higher = more growth inhibition
Settings in all cases: 33 µM
DIPGX29 = test system: DIPGX29 (H3.3 K27M diffuse intrinsic pontine glioma line)
Procedure, shortened: (§1)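 The growth-inhibition value comes from CellTiter-Glo luminescence, log2-transformed, normalised per plate to % activity between solvent and positive control wells, and taken as the median over replicates. Treatment of pHGG cell lines and H9-derived neural stem cells with approved drugs was at a single final concentration of about 33 μM, in triplicate, for 7 days at 37 °C, 5% CO2.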

DIPGX37 = test system: DIPGX37 (H3.3 K27M diffuse intrinsic pontine glioma line)
Procedure, shortened: as §1

DIPGX7 = test system: DIPGX7 (H3.3 K27M diffuse intrinsic pontine glioma line)
Procedure, shortened: as §1

DIPGX9 = test system: DIPGX9 (diffuse intrinsic pontine glioma line)
Procedure, shortened: as §1

HGGX39 = test system: HGGX39 (paediatric high-grade glioma line)
Procedure, shortened: as §1

HGGX6 = test system: HGGX6 (H3.3 G34R paediatric high-grade glioma line)
Procedure, shortened: as §1

HNSC = test system: HNSC
Procedure, shortened: as §1

SUDIPGIV = test system: SUDIPGIV (diffuse intrinsic pontine glioma line)
Procedure, shortened: as §1

SUDIPGVI = test system: SUDIPGVI (diffuse intrinsic pontine glioma line)
Procedure, shortened: as §1

SUDIPGXIII = test system: SUDIPGXIII (diffuse intrinsic pontine glioma line)
Procedure, shortened: as §1

Row | Compound | growth inhibition (DIPGX29) | growth inhibition (DIPGX37) | growth inhibition (DIPGX7) | growth inhibition (DIPGX9) | growth inhibition (HGGX39) | growth inhibition (HGGX6) | growth inhibition (HNSC) | growth inhibition (SUDIPGIV) | growth inhibition (SUDIPGVI) | growth inhibition (SUDIPGXIII)
1 | CN1C(C(=O)Nc2ccccn2)=C(O)c2sc(Cl)cc2S1(=O)=O | -1.88% | -0.653% | -2.4% | 0.761% | -1.26% | -0.605% | -1.13% | -7.21% | -0.634% | 2.15%
2 | c1ccc2[nH]c(-c3cscn3)nc2c1 | -1.25% | 0.956% | -0.782% | 0.56% | 0.84% | 1.32% | -1.65% | 0.977% | 1.13% | 0.000357%
3 | O=C(O)CCNC(=O)c1ccccc1 | 0.362% | 2.48% | 0.618% | 0.575% | 0.895% | 0.906% | -1.4% | 0.839% | 1.57% | 1.01%
4 | Clc1ccc(COC(Cn2ccnc2)c2ccc(Cl)cc2Cl)c(Cl)c1 (stereo not given) | 3.52% and 3.73% | 2.39% and 1.02% | 2.11% and 1.8% | 4.24% and 1.75% | 8.09% and 4.5% | 8.84% and 5.54% | 8.12% and 18.4% | 11.2% and 18.5% | 2.08% and 0.276% | 8.9% and 4.15%
5 | CCC(=O)O[C@@H](O[P@](=O)(CCCCc1ccccc1)CC(=O)N1C[C@H](C2CCCCC2)C[C@H]1C(=O)O)C(C)C | 1.88% | 3.74% | 2.4% | 1.15% | 2.87% | 2.08% | 2.72% | 1.26% | 3.21% | -1.04%
6 | CC1(C)O[C@@H]2[C@@H](CO[C@@]3(COS(N)(=O)=O)OC(C)(C)O[C@@H]23)O1 | -3.02% | -1.66% | -1.31% | -2.57% | -2.13% | -3.4% | -3.88% | -3.39% | -3.08% | -0.599%
7 | NCCCC(O)(P(=O)(O)O)P(=O)(O)O | -0.387% | -3.88% | 0.704% | 0.583% | -0.159% | -0.423% | 1.02% | -0.208% | 1.59% | 0.669%
8 | CCOC(=O)n1ccn(C)c1=S | 1.7% | 2.04% | 0.732% | 1.21% | 0.889% | 2.62% | 0.384% | -0.192% | 2.2% | -16.1%
9 | CN(C)CCC(c1ccc(Br)cc1)c1ccccn1 (stereo not given) | -0.2% | 1.72% | 0.687% | 0.118% | 1.57% | -1.76% | 4.12% | -0.116% | -0.379% | 1.63%
10 | OCC(CO)N[C@H]1C[C@](O)(CO)[C@@H](O)[C@H](O)[C@H]1O | -0.323% | 0.847% | -1.4% | 0.186% | 0.139% | -0.0513% | -1.53% | -0.574% | 0.28% | 0.0745%
11 | COc1cc2c(cc1Cc1cccc(Cl)c1F)c(=O)c(C(=O)O)cn2[C@H](CO)C(C)C | 1.03% | 1.4% | 3.52% | 3.93% | 4.45% | 0.0329% | 19.8% | 9.68% | 1.61% | 5.02%
12 | O=C(O)c1cc(/N=N/c2ccc(O)c(C(=O)O)c2)ccc1O | -0.786% | 0.929% | 0.432% | 0.755% | 1.33% | 0.125% | 11.3% | -0.724% | -2.65% | 0.343%
13 | CCOC(=O)O[C@]1(C(=O)OCCl)CC[C@H]2[C@@H]3CCC4=CC(=O)C=C[C@]4(C)[C@H]3[C@@H](O)C[C@@]21C | 1.63% | 4.19% | 2.28% | 3.44% | 2.53% | 2.56% | 1.32% | -2.17% | 3.04% | -2.19%
14 | C[C@]12C=CC(=O)C=C1CC[C@H]1[C@@H]3C[C@@H](O)[C@](O)(C(=O)CO)[C@@]3(C)C[C@H](O)[C@@]12F | 0.877% | 1.05% | -1.73% | 3.73% | -0.649% | -0.097% | -1.58% | -3.68% | 0.457% | 1.54%
15 | COc1cc([C@@H]2c3cc4c(cc3[C@@H](O[C@@H]3O[C@@H]5CO[C@@H](c6cccs6)O[C@H]5[C@H](O)[C@H]3O)[C@H]3COC(=O)[C@H]23)OCO4)cc(OC)c1O | 22% | 1.57% | 29.9% | 47.9% | 14.2% | 23.6% | 59.9% | 48% | 10% | 20.7%
16 | COc1ccc(CC(C)NCC(O)c2ccc(O)c(NC=O)c2)cc1 (stereo not given) | -0.234% | -0.809% | 0.814% | 0.302% | 3.66% | 0.0101% | 6.49% | 0.93% | 1.33% | -1.79%
17 | CCCCc1oc2ccc(NS(C)(=O)=O)cc2c1C(=O)c1ccc(OCCCN(CCCC)CCCC)cc1 | 58.9% | 57.4% | 57% | 57.4% | 56.2% | 60.2% | 55.5% | 57.7% | 59.4% | 24.1%
18 | NCCC(O)(P(=O)(O)O)P(=O)(O)O | 0.943% | 2.91% | 2.33% | 0.0373% | 2.9% | 1.86% | 2.52% | 1.34% | 2.52% | 0.475%
19 | N[C@H](Cc1ccccc1)C(=O)O | 1.07% | 4.02% | 1.99% | 1.11% | 3.77% | 0.895% | 14.5% | 3.32% | 2.63% | 2.11%
20 | Cc1c(Cl)cccc1Nc1ccccc1C(=O)O | 1.71% | 2.72% | 2.88% | 2.29% | 4.47% | 2.44% | 4.89% | -2.4% | 2.85% | 0.296%
21 | CN(C)CCCOc1nn(Cc2ccccc2)c2ccccc12 | 13.9% | -2.22% | 24.6% | 5.76% | 18.9% | 14.8% | 40.8% | 18.5% | -1.11% | 0.197%
22 | CC(=O)O[C@@]12CO[C@@H]1C[C@H](O)[C@@]1(C)C(=O)[C@H](O)C3=C(C)[C@@H](OC(=O)[C@H](O)[C@@H](NC(=O)OC(C)(C)C)c4ccccc4)C[C@@](O)([C@@H](OC(=O)c4ccccc4)[C@H]21)C3(C)C | 8.91% | 8.27% | 8.76% | 19.3% | 24.5% | 15.8% | 55.1% | 21.6% | 8.93% | 6.64%
